# Sampled rows, rich in hits. Any-hit rate of the full collection: about 4.2%.
# TRPV1 PAM: human TRPV1 potentiation. 320,000 tested, 0.02% active. potentiation, % at 8.33 µM. Q8NER1. TRPV1-expressing cells, Fluo-8 calcium influx, capsaicin EC20 potentiation; in the data active = potentiation above about 80%; inconclusive = between about 30% and that limit; note: 0% is about no effect
#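 Cells expressing TRPV1 were dye-loaded with Fluo-8 and read kinetically: 10 s baseline, 3 min after compound (agonist portion), then 2 min after EC20 capsaicin (allosteric enhancer portion). Calcium-bound dye fluorescence at 480/520 nm.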
# TRPV1 agonist: human TRPV1 agonism. Q8NER1. TRPV1-expressing cells, Fluo-8 calcium influx, agonist mode. activation, % at 8.33 µM. 320,000 tested, 0.19% active; in the data active = activation above about 80%; inconclusive = between about 30% and that limit; note: 0% is about no effect
#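 TRPV1-expressing cells were cultured overnight at 35.5C and loaded with Fluo-8 calcium dye for 40 to 90 min at room temperature. After a 10 s baseline, compound was added and calcium influx was read kinetically for 3 min (ex 480/em 520 nm).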
# D1 antag: antagonists of human D1 dopamine receptor. HEK293 TREx D1 cells, calcium flux, dopamine EC80; active compounds read low. AID 504652. 360,000 tested, 3.2% active. activity change, negative = inhibition, % at 10 µM. P21728; in the data active = activity change below about -30%; note: % is set by controls: 0 for no effect and ±100 for the full control effect
#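 Kinetic fluorescence of a calcium dye serves as the read-out. D1-expressing Hek293 Trex cells, induced overnight at 30 C, are exposed to compound for 180 s before an EC80 dopamine addition, then read 180 s further.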
# D1 PAM: potentiators of human D1 dopamine receptor; P21728; 360,000 tested, 0.036% active; HEK293 TREx D1 cells, calcium flux, dopamine EC20 potentiation; potentiation, % at 10 µM; AID 504651; in the data active = potentiation above about 30%; note: 0% is about no effect
# D1 agonist: human D1 receptor agonism; HEK293 T-REx D1 cells, calcium flux, agonist mode; AID 504660; 360,000 tested, 1% active; activation, % at 2 µM; in the data active = activation above about 30%; note: 0% is about no effect
#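 Inducible HEK293 T-REx D1 cells, force-coupled to calcium signalling, were plated at 4000 cells/well with tetracycline and held overnight at 30 C. After no-wash calcium dye loading, compound-evoked calcium rise over 180 s flagged agonists.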
# Starred values were filed as active, the others as inactive; ? = inconclusive; · = no result shown.
SMILES,TRPV1 PAM,TRPV1 agonist,D1 antag,D1 PAM,D1 agonist
CCSc1nnc(NC(=O)Cc2cccc(OC)c2)s1,3,7,18,11,0
Cc1ccccc1N1C(=O)C(Cl)=C(N2CCOCC2)C1=O,-2,-5,-45*,-3,1
O=C(N/N=C/c1c(O)ccc2ccccc12)c1cccc(C(F)(F)F)c1,-19,?,-31*,9,162*
COc1cc(OC)c(N(C)C(=O)Nc2cn(CC(C)C)c(=O)c3ccccc23)cc1Cl,·,·,5,-5,-1
COc1ccc(N2CCN(C(=O)c3ccc(NS(=O)(=O)c4cccc(F)c4)cc3)CC2)cc1,11,1,5,-1,4
COc1ccc(-c2nnc(SC(C)C(=O)O)o2)cc1 (stereo not given),·,·,-23,-3,1
CCc1cc(OCCCCNCc2ccccc2)ccc1Cl,5,2,-1,9,51*
Cc1ccc(Nc2nc(N3CCOCC3)c3ccccc3n2)cc1,-29,?,-60*,-13,1
COC(=O)c1ccc(Nc2nc(-c3ccccc3Cl)nc3ccccc23)cc1,·,·,-10,-3,-1
O=C(CCCn1c(=O)[nH]c2ccccc2c1=O)N1CCN(c2ccccc2)CC1,·,·,-37*,-6,-1
COc1ccccc1C(=O)NCc1nnnn1-c1ccc(C)c(C)c1,·,·,-3,0,-2
CCOC(=O)C1=C(C)NC2=C(C(=O)c3ccccc32)C1c1ccc([N+](=O)[O-])o1 (stereo not given),·,·,-73*,-10,1
O=[N+]([O-])c1cccc(NC(=S)NCCc2ccccc2)c1,0,1,-2,-5,43*
O=C1OC(c2ccccc2)=N/C1=C\N1CCCCC1,-12,?,-23,-2,3
COc1ccc(C(C)(C)C)cc1NC(=O)c1cc(S(=O)(=O)N(C)C)ccc1N1CCCC1,9,6,-51*,-9,4
Nc1nc(Cl)c(C=O)c(N2CCCCC2)n1,26,3,9,-5,2
COc1cc(-c2nnc(SCC(=O)N(C)C3CCCCC3)o2)cc(OC)c1OC,·,·,-2,-4,9
Cc1ccc(NC(=O)Cc2csc(C)n2)c(C)c1,·,·,-13,1,0
Cc1ccc(N(CC(=O)NCc2ccc(OC(C)C)cc2)S(=O)(=O)N(C)C)cc1,·,·,1,0,-1
COc1ccc(S(=O)(=O)N2CCCCCC2)cc1NC(=O)CN1C(=O)NC(C)(c2ccccc2)C1=O (stereo not given),18,-2,-31*,-5,1
Cc1ccc(C)c(Cn2c3ccccc3c3cnn(CC(=O)NC4CCCCCC4)c(=O)c32)c1,·,·,-11,-2,4
COc1ccc(C(=O)c2cn(Cc3ccc(F)cc3)c3ccc(C)cc3c2=O)cc1,·,·,-6,8,3
CCOc1ccc(NC(=O)c2cnn(-c3ccc(C)c(Cl)c3)c2C2CCNCC2)cc1,·,·,16,-4,1
CC(=O)c1c(C)[nH]c(C(=O)CN2C(=O)NC(C)(c3ccc(C)cc3)C2=O)c1C (stereo not given),1,3,9,-6,33*
O=C(CCCSc1nc2ccccc2[nH]1)Nc1nnc(C2CC2)s1,5,2,-36*,-11,4
SMILES,TRPV1 PAM,TRPV1 agonist,D1 antag,D1 PAM,D1 agonist
COc1cc(NC(=O)CC2C(=O)N(c3cccc(C)c3)C(=O)N2Cc2ccc(F)cc2)cc(OC)c1 (stereo not given),·,·,18,-1,3
O=C(C1=C[C@H](c2ccccc2)C[C@H](OCCCCO)O1)N1CCOCC1,-8,-2,-40*,-1,5
O=C(C[n+]1cc(-c2ccc(F)cc2)n2c1CCC2)Nc1nc(-c2ccc(F)cc2)cs1,-4,-3,-31*,-3,0
Cc1ccc(C)c(CN2C(=O)c3ccccc3S(=O)c3ccc(C(=O)NCc4ccccc4Cl)cc32)c1 (stereo not given),·,·,-2,-6,8
CC1=CC(=C(C#N)c2nc3ccccc3s2)C=C(C)N1CC1CCCO1 (stereo not given),-5,?,6,-6,43*
COc1ccc(-c2cc(C(F)(F)F)nc(SCC(=O)NCCc3ccc(OC)c(OC)c3)n2)cc1,·,·,1,-3,-1
O=C(N/N=C/c1ccc(F)cc1)c1ccc(-n2cnnn2)cc1,-30,?,-5,0,6
C=CCNc1nc(Nc2ccc([N+](=O)[O-])cc2)nc(OCC)n1,-2,11,-55*,-9,3
CN(C(=O)c1cc2n(n1)C(C(F)(F)F)CC(c1ccco1)N2)c1ccccc1 (stereo not given),5,-1,-50*,-5,0
COc1cc(C(C)=O)ccc1OCC(O)CN1CCN(S(=O)(=O)c2ccccc2)CC1 (stereo not given),-5,3,-31*,0,0
CN(Cc1ccccc1F)c1ccc(S(=O)(=O)N2CCCC2)cn1,-11,?,-32*,-8,13
Fc1ccc(N2CCN(c3nc4ccccc4c4nc(-c5cccnc5)nn34)CC2)cc1,·,·,-24,-7,2
CCS(=O)(=O)c1nc(S(=O)(=O)c2ccc(Cl)cc2)c(NCc2ccc(Cl)cc2)s1,·,·,-8,-2,2
O=S(=O)(c1ccccc1)N1CCN(c2ccnc3cc(Cl)ccc23)CC1,2,7,-41*,10,7
Cc1ccc(Cn2nc(C)c(NC(=O)CSc3nc4c(c(C(F)(F)F)n3)CCc3ccccc3-4)c2C)cc1,0,2,-86*,-11,0
CCOC(=O)C1=C(CNCCOc2ccc(OC)cc2)NC(=O)NC1c1ccc2c(c1)OCO2 (stereo not given),-3,-2,-33*,-3,9
Cc1ccc(Nc2ncnc3sc(C)c(C)c23)cc1,-9,87*,1,-2,1
Cc1ccc2oc(=O)n(CCNC(=O)Nc3ccc(Cl)cc3)c2c1,·,·,-28,0,1
CC(Sc1nc2ccccc2s1)C(=O)c1c(N)n(C)c(=O)n(C)c1=O (stereo not given),0,10,-42*,-1,9
Cc1cccc(C)c1NC(=O)c1cccnc1,-21,3,12,-7,1
CN(Cc1ccccc1)S(=O)(=O)c1ccc(F)c(C(=O)Nc2cc(Cl)cc(Cl)c2)c1,·,·,13,5,-3
CN(C)c1ccc(CNC(=O)C2CCN(S(=O)(=O)c3ccc4[nH]c(=O)ccc4c3)CC2)cc1,·,·,-41*,2,0
COc1ccc2oc(C(=O)Nc3ccc(S(=O)(=O)N(C)C4CCN(C)CC4)cc3)c(C)c2c1,2,3,-49*,-11,37*
O=C(COc1ccc2ccccc2c1Br)N1CCCCC1,0,16,-32*,-10,2
COc1cc(NC(=O)C2CC(c3c(F)cccc3Cl)=NO2)cc(OC)c1OC (stereo not given),11,0,-39*,-7,20
COc1ccc(OC)c(NC2=NC3(CCCCC3)N=C(N)N2)c1,3,0,-54*,-23,1

# Compound activity from PubChem BioAssay.
